Activity calls are given as the source filed them. Entries that show only a call come without a potency. The call rests on the fitted dose curve; in most records, active means well fitted activation curve with a large enough effect in the repeat runs; inconclusive means weak or mixed curves; inactive means flat fitted curve, though single readings scatter.
Potency means the concentration at half of the fitted maximal effect.

This assay deals with Androgen receptor (Homo sapiens) (UniProt P10275). Description: qHTS assay to identify small molecule agonists of the androgen receptor (AR) signaling pathway using the MDA cell line (AID 743040; further: nearly all actives have a fitted effect of over 20% in size). Particulars: MDA-kb2 AR-luc cells, MMTV luciferase, 16 h; series mostly up to 70.3 µM. An excerpt: National Center for Advancing Translational Sciences [NCATS]
Androgen receptor (Homo sapiens), sequence (P10275 whole entry, looked up): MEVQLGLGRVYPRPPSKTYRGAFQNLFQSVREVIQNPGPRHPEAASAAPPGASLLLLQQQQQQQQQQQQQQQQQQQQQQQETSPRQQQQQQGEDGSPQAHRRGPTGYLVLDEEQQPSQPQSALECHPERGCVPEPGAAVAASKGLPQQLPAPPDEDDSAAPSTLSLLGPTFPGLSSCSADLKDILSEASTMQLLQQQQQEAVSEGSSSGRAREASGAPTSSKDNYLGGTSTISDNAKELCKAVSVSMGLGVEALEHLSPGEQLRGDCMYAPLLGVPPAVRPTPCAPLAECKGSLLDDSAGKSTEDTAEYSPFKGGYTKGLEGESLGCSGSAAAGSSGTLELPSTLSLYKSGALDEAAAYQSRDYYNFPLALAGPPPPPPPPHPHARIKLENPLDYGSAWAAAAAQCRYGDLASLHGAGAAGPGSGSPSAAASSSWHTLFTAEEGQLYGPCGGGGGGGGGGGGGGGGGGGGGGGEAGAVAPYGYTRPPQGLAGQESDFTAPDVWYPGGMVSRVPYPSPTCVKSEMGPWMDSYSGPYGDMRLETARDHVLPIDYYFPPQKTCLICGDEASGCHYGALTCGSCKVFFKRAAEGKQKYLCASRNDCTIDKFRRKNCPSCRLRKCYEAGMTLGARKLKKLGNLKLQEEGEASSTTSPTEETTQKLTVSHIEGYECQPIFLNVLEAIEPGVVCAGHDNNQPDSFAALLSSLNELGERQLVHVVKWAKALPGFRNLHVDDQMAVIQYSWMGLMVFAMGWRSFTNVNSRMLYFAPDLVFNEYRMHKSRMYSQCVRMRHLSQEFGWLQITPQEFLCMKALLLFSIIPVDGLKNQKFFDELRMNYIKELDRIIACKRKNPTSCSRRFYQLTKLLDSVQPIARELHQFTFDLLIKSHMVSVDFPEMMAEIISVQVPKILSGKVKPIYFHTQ
NIH Chemical Genomics Center [NCGC]
U.S. Environmental Protection Agency [EPA]
National Institutes of Environmental Health Sciences [NIEHS]
National Toxicology Program [NTP]
U.S. Food and Drug Administration [FDA]
Androgen receptor (AR), a nuclear hormone receptor, plays a critical role in AR-dependent prostate cancer and other androgen related diseases. Endocrine disrupting chemicals (EDCs) and their interactions with steroid hormone receptors like AR may cause disruption of normal endocrine function as well as interfere with metabolic homeostasis, reproduction, developmental and behavioral functions. To identify the compounds that activate AR signaling, MDA-kb2 AR-luc cell line (from ATCC, deposited by Wilson et al.) was used to screen the Tox21 10K compound library. MDA-kb2 AR-luc cell line is human breast carcinoma cell line that was stably transfected with a luciferase reporter gene under control of the MMTV promoter containing response elements for both androgen receptor (AR) and glucocorticoid receptor (GR).
Tox21 Assay Protocol Summary:
MDA-kb2 AR-luc cells were dispensed at 3,000 cells/5 uL/well of culture medium into white wall/solid-bottom 1536-well plates using a Multidrop Combi (ThermoFisher Scientific, Waltham, MA) dispenser. After the assay plates were incubated at 37C and 0% CO2 for 5 h, 23 nL of compounds dissolved in DMSO, positive controls or DMSO only was transferred to the assay plate by a Pintool station (Kalypsys, San Diego, CA). The plates were incubated at 37C and 0% CO2 for 16 h. Then 4 uL of ONE-Glo reagent (Promega, Madison, WI) was added to each plate using a Bioraptr Flying Reagent Dispenser (FRD) workstation (Beckman Coulter, Indianapolis, IN, USA) and luminescence was quantified on a ViewLux (PerkinElmer, Shelton, CT) plate reader after 30 min incubation at room temperature.
On the technique in general: Quantitative high-throughput screening tests each substance at several concentrations.
`N#CSc1ccc(N)c([N+](=O)[O-])c1`: the Potency result is “inactive”.

Consider `CCOC(=O)c1nc(C(Cl)(Cl)Cl)n(-c2ccc(Cl)cc2Cl)n1`, for which the Potency result is “inactive”.

As to `CCCCCCCCCOC(=O)c1ccc(O)cc1`, the Potency entry is “inactive”.

With `CN(C)c1ccc(C2(c3ccc(N(C)C)cc3)OC(=O)c3cc(N(C)C)ccc32)cc1`, the Potency result was “inactive”.

Consider `Nc1ccc2c3c(cccc13)-c1ccccc1-2`, for which the Potency result is “inactive”.

With `CCCC(=O)OC[C@@H](OC(=O)CCC)[C@@H](OC(=O)CCC)[C@H](Cn1c2nc(=O)[nH]c(=O)c-2nc2cc(C)c(C)cc21)OC(=O)CCC`, the Potency was 5.31 µM (active).

Turning to `CCC(C)Nc1ccc(NC(C)CC)cc1` (stereo not given), the Potency result is “inactive”.

`O=C(O)c1ccc(Cl)c(Cl)c1`: the Potency result was “inactive”.

Take `Cc1cc(O)c(Cl)c(C)c1Cl`: the Potency entry was “inactive”.

As to `C[n+]1cc2c3c(ccc2c2ccc4cc5c(cc4c21)OCO5)OCO3`, the Potency result is “inactive”.

As for `CCCN(CCC)C(=O)C(CCC(=O)OCCCN1CCN(CCOC(=O)Cc2c(C)n(C(=O)c3ccc(Cl)cc3)c3ccc(OC)cc23)CC1)NC(=O)c1ccccc1` (stereo not given), the Potency result was “inactive”.

Consider `Oc1ccc(N=Nc2ccccc2)cc1`, for which the Potency entry was “inactive”.

On to `O=C1c2c(O)ccc(Nc3ccc(CCO)cc3)c2C(=O)c2c([N+](=O)[O-])ccc(O)c21`, for which the Potency result was “inactive”.

On to `Clc1ccc2cc3ccccc3cc2c1`, for which the Potency result is “inactive”.

Take `CCCCCCCCCCCCCCCCCC[N+](C)(C)C`: the Potency entry is “inactive”.

On to `Cc1cc(CCN2CCN(c3nsc4ccccc34)CC2)cc2c1NC(=O)CC2(C)C`, for which the Potency entry is “inactive”.

Turning to `Cc1cc(O)c2ccccc2c1O`, the Potency result was “inactive”.

Consider `O=C1CCCc2c1cc1ccc3cccc4ccc2c1c34`, for which the Potency entry was “inactive”.

Turning to `Cc1cc(O)c(C(C)(C)C)cc1Sc1cc(C(C)(C)C)c(O)cc1C`, the Potency entry was “inactive”.

For the compound `CCCCN1CCCC[C@H]1C(=O)Nc1c(C)cccc1C`, the Potency result was “inactive”.

In the case of `Clc1ccc2nsnc2c1NC1=NCCN1`, the Potency was 26.6 µM (active).

Consider `O=S1(=O)CC(Cl)(Cl)C(Cl)(Cl)C1`, for which the Potency result was “inactive”.

Regarding `CCN(Cc1cccnc1)C(=O)c1cccc(Cl)c1[C@]1(C)C(=O)N(Cc2ccc(OC)cc2OC)c2ccc(Cl)cc21`, the Potency result is “inactive”.

On to `CCCCCCCCCCCCCCCCCC[N+](C)(C)Cc1ccccc1`, for which the Potency entry is “inactive”.

Take `[O-][n+]1ccccc1SSc1cccc[n+]1[O-]`: the Potency entry is “inactive”.

In the case of `COc1cccc2c1C(=O)c1c(O)c3c(c(O)c1C2=O)C[C@@](O)(C(=O)CO)C[C@@H]3O[C@H]1C[C@H](N)[C@H](O[C@@H]2CCCCO2)[C@H](C)O1`, the Potency entry is “inactive”.

Consider `Oc1ccc(C2(c3ccc(O)cc3)CC3CC2C2CCCC32)cc1` (stereo not given), for which the Potency entry was “inactive”.

`COc1ccc(C(=O)/C(Br)=C\C(=O)O)cc1`: the Potency entry is “inactive”.

Turning to `c1cc(C(c2ccc(OCC3CO3)cc2)c2ccc(OCC3CO3)cc2)ccc1OCC1CO1` (stereo not given), the Potency result was “inactive”.

In the case of `C=CC(=O)OCC(CO)(COC(=O)C=C)COC(=O)C=C`, the Potency entry was “inactive”.

With `Cc1nc(-c2ccc3c(c2)CCN(CCC2CCC(NC(=O)/C=C/c4ccc(F)cc4)CC2)CC3)no1` (stereo not given), the Potency entry is “inactive”.

Take `CCCCCCCCCCn1cc[n+](CCCCCCCCCC)c1C`: the Potency entry was “inactive”.

`Nc1ccc(N)c2ccccc12`: the Potency result is “inactive”.

Regarding `CC(C)C(C)(C)C(C)(C)C(C)(C)S`, the Potency result was “inactive”.

Regarding `OCCN(CCO)c1nc(N2CCCCC2)c2nc(N(CCO)CCO)nc(N3CCCCC3)c2n1`, the Potency entry is “inactive”.

Regarding `O=C(c1ccc(O)cc1O)c1ccc(O)cc1O`, the Potency entry was “inactive”.

As for `CCc1oc2ccccc2c1C(=O)c1cc(Br)c(O)c(Br)c1`, the Potency result is “inactive”.

Take `Cc1cc(O)c(C(C)(C)C)cc1C(C)(C)C`: the Potency entry is “inactive”.

For `OCCN1CCN(CC/C=C2/c3ccccc3Sc3ccc(C(F)(F)F)cc32)CC1`, the Potency entry was “inactive”.

Regarding `C=C(C)C(=O)OCC[N+](C)(C)C`, the Potency result was “inactive”.

The values above are taken from PubChem BioAssay (Tox21).
